The whole screen tested about 320,000 compounds, of which about 9,100 (2.8%) were called active. A call without a number means that no potency is given here. About 3% were inconclusive and are not listed. This is one part of a sample in which actives are shown more often than they occur. Calls come from the whole dose curve; as a rule, active = well fitted activation curve with a large enough effect; inconclusive = small, poorly fitted or top-dose-only effect; inactive = no such curve, though single readings can be large or run the other way.
Assay: qHTS Assay for Rab9 Promoter Activators; note: nearly all actives have a fitted effect of over 60% in size
Settings: Huh7 Rab9 promoter-luciferase reporter, luminescence, 24 h; series mostly up to 9.22 µM
Excerpt: NIH Chemical Genomics Center [NCGC] NIH Molecular Libraries Probe Production centers Network [MLPCN] MLPCN Grant: MH089537-01 Assay Submitter (PI): Yiannis A. Ioannou NCGC Assay Overview: Niemann Pick Type C (NPC) is a rare neurodegenerative lipidosis that is characterized by lipid storage in the endosomal/lysosomal system. Treatment modalities for this devastating disease are currently non-existent due to the severe obstacles associated with accessing the central nervous system with proteins or genes (Ioannou, 2000). We have developed a new paradigm, termed "Orphan Receptor Bypass Therapy" (ORByT), to address these disorders. This paradigm posits the existence of endogenous "suppressor" proteins whose expression can dramatically improve LSD pathogenesis. The goal is the identification/discovery of small chemical compounds that can modulate the expression of these proteins and provide a new treatment modality for these devastating disorders. One such protein whose overexpression reverses aspects of the NPC phenotype is Rab9. We have developed and optimized a cell based luciferase reporter assay in 1536 well format for the identification of up-regulators of the Rab9 promoter.
The Rab9 promoter is cloned in front of the luciferase reporter gene, therefore […] promoter activation results in luciferase expression. Frozen stock of the Rab9 promoter transfected Huh7 cells were obtained from the laboratory of Dr. Yiannis Ioannou (The Mount Sinai School of Medicine, New York, NY). Cells were propagated and maintained at NCGC in medium containing RPMI-1640 supplemented with 10% FBS, 2mM L-glutamine, and 50ug/ml penicillin/streptomycin. Cells were harvested in and plated for assays in OP-MEM I reduced-serum medium supplemented with 10% FBS. The Amplite luciferase reporter gene assay kit was purchased from ABD Bioquest and prepared/stored according to manufacturers recommendations. qHTS Assay Setup: 1.Dispensed 5ul of Huh7 cells stably expressing Rab9-luciferase at a density of 1500 cells per well 1536-well plates. 2.Incubate cells at 37C, 5% CO2, and 95% humidity for 2 hours. 3.Transferred 23nl per well of compound in DMSO solution. 4.Incubated at 37C, 5% CO2, and 95% humidity for 24 hours. 5.Dispensed 3ul per well of Amplite reagent(ABD Bioquest) per well. 6.Incubate at ambient for 10 minutes. 7.Read using the luminescence protocol on the ViewLux plate reader (Perkin Elmer).
For CN1CCN(C(=O)COc2ccc(C(C)(C)C)cc2Br)CC1, the Potency was “inactive”.
In the case of c1ccc2c(c1)[I+]c1ccccc1-2, the Potency is reported as “inactive”.
In the case of CN(C)C(=O)Oc1ccc2c(c1)O/C(=C\c1ccccc1)C2=O, the Potency is reported as 1.41 µM (active).
With O=C(Nc1cccc(OC(=O)N2CCCCC2)c1)N1CCOCC1 the Potency was “inactive”.
For C[C@@H]1C[C@@H]2O[C@H]2/C=C\C=C\C(=O)Cc2c(Cl)c(O)cc(O)c2C(=O)O1, the Potency was “inactive”.
With CCOC(=O)c1c(-c2ccccc2)oc2ccc(OC(=O)N(C)C)cc12 the Potency was “inactive”.
For CC(=O)c1c(O)c(C)c(O)c(Cc2c(O)c3c(c(C(=O)/C=C/c4ccccc4)c2O)OC(C)(C)C=C3)c1O, the Potency was “inactive”.
With CN(C)C(=O)Oc1ccc(OCc2cccc[n+]2C)cc1 the Potency was “inactive”.
With CC(C)(C)c1ccc(OC(=O)N2CCCCC2)cc1 the Potency was 3.16 µM (active).
For CNCC[C@H](Oc1ccc(C(F)(F)F)cc1)c1ccccc1, the Potency was “inactive”.

Source: PubChem BioAssay AID485297 (National Center for Advancing Translational Sciences (NCATS), 2010)
Potency is the fitted concentration of half-maximal effect.
